This is one part of a sample in which hits are shown more often than they occur.
ST2 inh – blocks human ST2 binding to IL-33; Q01638; AlphaLISA ST2-Fc/biotin-IL-33 interaction, 1 h; inhibition, % for hits at 17 µM; 78,000 tested, 2.3% active; AID 1259354; in the data active means inhibition above about 30%
Target sequence (Q01638 whole entry, looked up): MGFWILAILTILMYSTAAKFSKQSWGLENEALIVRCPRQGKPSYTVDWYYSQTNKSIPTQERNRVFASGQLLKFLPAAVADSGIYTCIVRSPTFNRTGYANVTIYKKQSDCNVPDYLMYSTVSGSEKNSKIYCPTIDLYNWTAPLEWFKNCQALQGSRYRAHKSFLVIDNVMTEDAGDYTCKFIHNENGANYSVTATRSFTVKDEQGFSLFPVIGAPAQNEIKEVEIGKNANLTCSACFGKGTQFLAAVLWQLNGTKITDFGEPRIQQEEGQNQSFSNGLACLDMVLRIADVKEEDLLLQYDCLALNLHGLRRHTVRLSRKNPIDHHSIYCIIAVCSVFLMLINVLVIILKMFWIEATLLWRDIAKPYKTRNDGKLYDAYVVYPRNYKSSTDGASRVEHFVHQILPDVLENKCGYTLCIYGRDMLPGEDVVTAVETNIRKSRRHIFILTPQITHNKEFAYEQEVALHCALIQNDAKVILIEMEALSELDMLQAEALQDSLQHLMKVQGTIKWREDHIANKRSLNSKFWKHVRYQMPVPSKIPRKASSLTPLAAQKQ
Hits are given with their value; 0 = inactive.

SMILES | ST2 inh
CC(C)c1ccc(CN2CCN(c3ccccc3)CC2)cc1 | 0
Brc1ccc(CN2CCN(c3ccccc3)CC2)cc1 | 32%
O=C(Nc1ccc2n(c1=O)C[C@H]1C[C@@H]2CN(C(=O)c2ccccc2)C1)c1cccs1 | 0
CCN1CCN(Cc2ccc(OC)c(C)c2C)CC1 | 0
COc1ccc(-c2cc([C@H]3CN4CC[C@H]3C[C@@H]4CNC(=S)Nc3ccccc3)n(C)n2)cc1 | 0
COc1ccccc1N1CCN(Cc2ccc(F)cc2)CC1 | 0
O=c1c2ccccc2nc(/C=C/c2ccc(O)cc2)n1-c1cccc([N+](=O)[O-])c1 | 34%
O=C(CN1C(=O)CN=C(c2ccccc2)c2ccccc21)Nc1ccccc1C(F)(F)F | 0
O=c1c2ccccc2nc(Cc2ccccc2)n1-c1ccccc1 | 0
S=C(NCCN1CCOCC1)NC[C@H]1C[C@@H]2CCN1C[C@@H]2CN1CCCCC1 | 0
O=[N+]([O-])c1cc(F)c(N2CCCCC2)cc1Br | 42%
CCn1nc(C)c(NC(=O)CN2C[C@@H]3C[C@H](C2)c2cccc(=O)n2C3)c1C | 0
CCCCNC(=O)c1oc2ccc(S(=O)(=O)N3CC(C)CC(C)C3)cc2c1C (stereo not given) | 0
COc1ccc(N2CCN(Cc3cccc(Br)c3)CC2)cc1 | 44%
CCOc1ccccc1N1CCN(Cc2ccc(OC)cc2)CC1 | 0
CC(Cc1cnccn1)NCC(=O)Nc1cnccn1 (stereo not given) | 0
CC(=O)Nc1ccc(-c2ccc3n(c2=O)C[C@H]2C[C@@H]3CN(C(=O)c3ccncc3)C2)cc1 | 0
CC1CN(c2ccccc2[N+](=O)[O-])CC(C)N1 (stereo not given) | 0
COCc1ncc(CN2CCN(C)C3(CCN(C)CC3)C2)cn1 | 0
CC(=O)c1ccc(N2CCN(Cc3ccc(C)cc3)CC2)cc1 | 0
COc1ccc(-n2c(/C=C\c3ccccc3F)nc3ccccc3c2=O)c(OC)c1 | 30%
COc1cc(/C=C/c2nc3ccccc3c(=O)n2-c2ccccc2OC)ccc1O | 0
COc1cc(C)c(CN2CCN(c3ccc(F)cc3)CC2)cc1C | 0
Cc1cc(N(C)C)cc(C)[n+]1OC(=O)N(c1ccccc1)c1ccccc1 | 0
Cn1nc(C2CCCCC2)cc1[C@H]1CN2CC[C@H]1C[C@@H]2CNS(=O)(=O)c1cccs1 | 0
SMILES | ST2 inh
O=c1cccc2n1C[C@H]1C[C@@H]2CN(Cc2ccc([N+](=O)[O-])cc2)C1 | 0
COc1ccccc1CC(C)N(C)C(=O)Cc1csc(C)n1 (stereo not given) | 0
COc1ccc(N2CCN(Cc3ccc(C)cc3)CC2)cc1 | 33%
O=c1c2ccccc2nc(/C=C/c2ccc(F)cc2)n1-c1ccccc1 | 0
Cc1nc2sccn2c1C(=O)N1C[C@@H]2C[C@H](C1)c1cccc(=O)n1C2 | 0
O=C1NC(=O)C(CCc2ccncc2)(CCc2ccncc2)C(=O)N1c1ccccc1 | 0
Cc1ccc(-n2c(C)nc3ccc(I)cc3c2=O)c([N+](=O)[O-])c1 | 0
COc1ccc(CN2CCN(C)CC2)c(OC)c1C | 0
COc1cc(OC)c(CN2CCN(C)CC2)cc1Br | 0
COc1ccc(CN2CCN(Cc3ccccc3Cl)CC2)cc1Br | 0
COc1ccc(/C=C/c2nc3ccccc3c(=O)n2-c2ccccc2[N+](=O)[O-])cc1 | 44%
CN1C(=O)C(=Cc2cccn2-c2ccc(Cl)cc2)C(=O)N(C)C1=O | 0
COCCNC(=S)NC[C@H]1C[C@@H]2CCN1C[C@@H]2CN1CCCCC1 | 0
C=C[C@H]1CN2CC[C@H]1C[C@@H]2CNC(=S)NCc1ccco1 | 0
CN(C)c1ccc(C(=O)NC[C@H]2C[C@@H]3CCN2C[C@@H]3CN2CCC(Cc3ccccc3)CC2)cc1 | 0
COc1ccc(CN2CCN(Cc3ccccc3)CC2)c(C)c1C | 34%
COc1cc2c(cc1O)C1(C)CCC(O)C(C)(C)C1CC2=O (stereo not given) | 37%
COCCC(=O)N1C[C@@H]2C[C@H](C1)c1ccc(NC(=O)C3CCCCC3)c(=O)n1C2 | 0
C=C[C@H]1CN2CC[C@H]1C[C@@H]2CNC(=S)NCC | 0
S=C(NC[C@H]1C[C@@H]2CCN1C[C@@H]2CN1CCN(c2ccccc2)CC1)Nc1ccccc1 | 0
COc1ccc(CN2CCN(c3ccc(OC)cc3)CC2)cc1 | 32%
Fc1ccc(N2CCN(Cc3cccc(Br)c3)CC2)cc1 | 0
CS(=O)(=O)NC[C@H]1C[C@@H]2CCN1C[C@@H]2CN1CCN(c2ccc(F)cc2)CC1 | 0
CCN(CC)C(=O)c1ccc2c(c1)C1C=CCC1C(C(=O)O)N2 (stereo not given) | 60%
CC(=O)N1C[C@@H]2C[C@H](C1)c1ccc(N)c(=O)n1C2 | 0
SMILES | ST2 inh
S=C(NC[C@H]1C[C@@H]2CCN1C[C@@H]2CN1CCSCC1)Nc1ccccc1 | 0
COc1cc(OC)c(CN2CCN(c3ccccc3)CC2)cc1Br | 36%
O=C(NCCC1=CCCCC1)c1cn(CC2CCCO2)nn1 (stereo not given) | 0
CCOC(=O)c1nc2ccccc2c(=O)n1-c1cc(Cl)c(OC)cc1OC | 0
Cc1ccnc(-n2c(C)nc3ccccc3c2=O)c1 | 0
CN1C(=O)C2(CCN(Cc3nc(-c4ccco4)no3)CC2)c2ccccc21 | 0
Nc1c(C(=O)Nc2ccccc2)sc2nc3c(cc12)N1CCC3CC1 | 0
COc1ncc(C(=O)N2CCN3CCN(C)C(=O)C3C2)cn1 (stereo not given) | 0
COCCNC(=S)NC[C@H]1C[C@@H]2CCN1C[C@@H]2CN1CCN(c2ncccn2)CC1 | 0
O=[N+]([O-])c1ccc(C(Cl)Cl)o1 | 64%
Cc1ccccc1N1CCN(Cc2ccc(Br)cc2)CC1 | 0
CN(C)c1ccc(N2CCNCC2)c([N+](=O)[O-])c1 | 0
CCN(CC)C(=O)c1ccc(N2C(=O)C3CC=C(Cl)CC3C2=O)cc1 (stereo not given) | 0
O=C(c1cn(-c2ccccc2)nn1)N1C[C@@H]2C[C@H](C1)c1cccc(=O)n1C2 | 0
CC(=O)c1ccc(N2CCN(Cc3cccc(Br)c3)CC2)cc1 | 0
CC(C)c1noc(CN2CCC3(CC2)C(=O)N(C)c2ccccc23)n1 | 0
CC1CCN(c2cc(Br)c([N+](=O)[O-])cc2F)CC1 | 45%

High-throughput results: PubChem BioAssay, Paczesny and Yang Labs, IUPUI and University of Michigan
